Compounds with a hit are over-represented: about 3.7% of the library has one in this group of screens.
Mtb UGM inh: inhibitors of M. tuberculosis UDP-galactopyranose mutase. purified UGM, fluorescence polarization probe displacement. AID 504406. P9WIQ1. inhibition, % at 10 µM. hit rate 0.06% among 320,000; in the data active = inhibition above about 10%, passing the limit was not always enough
FadD28 FP inh: blocks FadD28 binding to the bisubstrate probe | inhibition, % at 12.5 µM | AID 588549 | fluorescence polarization | hit rate 0.22% among 360,000; in the data active = inhibition above about 8.5%, passing the limit was not always enough
Mtb bLac sens: beta-lactam sensitization of Mtb H37Rv; M. tuberculosis H37Rv growth with meropenem, percent inhibition; inhibition, % at 25 µM; hit rate 0.27% among 330,000; AID 434955; call rule not given here;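 note: growth measured after seven days incubation then overnight dye step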
GDH-TPI counter-1: inhibits GDH-TPI coupling enzymes, artifact for Mtb FBA screen; GDH-TPI coupled enzyme counterscreen, NADH absorbance; inhibition, % at 4.8 µM; hit rate 1.2% among 360,000; AID 588335; in the data active = inhibition above about 30%
Rv3671c inh: inhibits the M. tuberculosis serine protease Rv3671c. AID 2606. inhibition, % at 5.96 µM. hit rate 0.048% among 320,000; in the data active = inhibition above about 38%;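 note: extracellular domain of Rv3671c used as enzyme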
Target sequence (P9WHR9 whole entry, looked up, the tested form may be a part): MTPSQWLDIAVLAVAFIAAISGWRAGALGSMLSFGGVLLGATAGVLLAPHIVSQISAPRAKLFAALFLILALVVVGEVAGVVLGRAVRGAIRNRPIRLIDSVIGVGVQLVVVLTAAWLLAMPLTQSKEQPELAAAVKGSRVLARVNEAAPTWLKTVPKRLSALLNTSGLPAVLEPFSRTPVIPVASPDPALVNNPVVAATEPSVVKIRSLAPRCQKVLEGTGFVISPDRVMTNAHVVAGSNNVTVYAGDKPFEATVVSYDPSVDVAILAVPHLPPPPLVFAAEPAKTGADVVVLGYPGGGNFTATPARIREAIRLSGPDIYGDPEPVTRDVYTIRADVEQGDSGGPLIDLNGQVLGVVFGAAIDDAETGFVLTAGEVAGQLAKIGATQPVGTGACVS
Mtb FBA inh: inhibits M. tuberculosis FBA enzyme; P9WQA3; purified M. tuberculosis FBA, fluorescence read-out; inhibition, % at 1 µM; hit rate 2.3% among 360,000; AID 588726
Target sequence (P9WQA3 whole entry, looked up): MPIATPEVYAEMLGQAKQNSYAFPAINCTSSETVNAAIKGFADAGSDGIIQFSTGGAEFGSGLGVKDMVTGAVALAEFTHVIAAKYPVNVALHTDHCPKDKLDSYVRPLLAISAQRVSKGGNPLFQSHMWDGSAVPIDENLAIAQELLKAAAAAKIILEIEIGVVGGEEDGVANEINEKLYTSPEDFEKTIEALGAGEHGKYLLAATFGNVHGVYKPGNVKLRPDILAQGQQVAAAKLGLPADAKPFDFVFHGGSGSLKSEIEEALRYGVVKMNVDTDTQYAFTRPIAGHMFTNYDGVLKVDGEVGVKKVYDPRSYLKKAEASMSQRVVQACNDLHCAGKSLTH
Mtb FBA inh conf: confirmation of M. tuberculosis fructose-bisphosphate aldolase inhibitors | purified M. tuberculosis FBA, fluorescence read-out | inhibition, % at 1 µM | shares compounds with Mtb FBA inh | hit rate 78% among 5,600 | AID 651616
GDH-TPI counter-2: GDH-TPI inhibition counter-screen for FBA inhibitors. inhibition, % at 1 µM. GDH-TPI coupled enzyme counterscreen, fluorescence. shares compounds with Mtb FBA inh. hit rate 81% among 5,600; in the data active = inhibition above about 10%
GDH-TPI dose: counter-screen for M. tuberculosis FBA inhibitors: GDH-TPI dose response; shares compounds with Mtb FBA inh; GDH-TPI coupled enzyme assay, fluorescence, artifact counterscreen; IC50, µM; hit rate 79% among 170; AID 652145; call rule not given here
Each line names hits and unclear results; the compound was inactive in the other large screens (follow-up assays come after a bar, where shown); ! = repeats disagree. Cut-off read from the data, not from the text of the source, unless noted: active = inhibition above about 27%; inactive = the rest.

COc1ccc(/C=N/NC(=O)c2cc(-c3ccccc3)nc3ccccc23)cc1O	none (no result: FadD28 FP inh)
O=C(NCc1cccnc1)/C(=C/c1ccc(-c2cccc(Cl)c2)o1)S(=O)(=O)c1ccccc1	none
CCOc1cc(/C=C/C(=O)c2ccc3c(c2)OCCO3)ccc1OCC(=O)N(C)C	none
O=C(O)c1cccc(-c2ccc(/C=c3/sc4nc5ccccc5n4c3=O)o2)c1	none
CCOC(=O)CC(=O)CSc1nc2c(c(C)c1C#N)CCC2	Mtb FBA inh 31 | Mtb FBA inh conf 82 | GDH-TPI counter-2 47
CC(=O)N(C(C)=O)c1ncnc2c1c(-c1ccc(Cl)cc1)nn2C(C)(C)C	Mtb FBA inh 50 | Mtb FBA inh conf inactive | GDH-TPI counter-2 inactive
Cc1cccn2c(=O)c3cc(C(=O)NC4CCCCCC4)sc3nc12	none
O=c1[nH]c2c(=O)[nH]cnc2nc1-c1ccccc1	Mtb FBA inh 74 | Mtb FBA inh conf 56 | GDH-TPI counter-2 42
S=C(c1ccc(OCc2ccccc2)cc1)N1CCCC1	Mtb FBA inh 30 | Mtb FBA inh conf inactive | GDH-TPI counter-2 inactive | GDH-TPI dose inactive
O=S(=O)(c1ccc2ccccc2c1)N1C=CC(C(F)(F)F)=NCC1	Mtb FBA inh 86 | Mtb FBA inh conf inactive | GDH-TPI counter-2 inactive
CN(C)CCNC(=O)c1cccc2[nH]c(-c3ccncc3)nc12	Mtb FBA inh 35 (no result: Mtb UGM inh, Mtb bLac sens, Rv3671c inh) | Mtb FBA inh conf inactive | GDH-TPI counter-2 20
COc1cccc(-c2ccc3c(c2)C2CC3CCN2C(C)=O)c1 (stereo not drawn)	none (no result: Mtb UGM inh, Mtb bLac sens, Rv3671c inh)
COc1ccc([C@H]2CC(=O)C=C(c3cccc(F)c3OC)C2)cc1	none
Cc1ccc(S(=O)(=O)N(C)C)cc1NC(=S)Nc1cccc2ccccc12	Mtb FBA inh 34 | Mtb FBA inh conf active | GDH-TPI counter-2 194
CCOC(=O)c1sc2nc(C)nc(NCc3ccc(F)cc3)c2c1C	Mtb FBA inh 41 | Mtb FBA inh conf 44 | GDH-TPI counter-2 46
CCCc1cc(=O)oc2cc(C)cc(OCC(=O)Nc3ccc(CN4CCOCC4)cc3)c12	Mtb FBA inh 43.5 | Mtb FBA inh conf inactive | GDH-TPI counter-2 inactive
Cc1ccc(Cl)cc1NC(=O)CCCN1C(=O)c2cccnc2C1=O	none
CCCC1OC23CCCCC2C(C#N)(C(=N)O3)C1(C#N)C#N (stereo not drawn)	Mtb FBA inh 37.1 | Mtb FBA inh conf inactive | GDH-TPI counter-2 inactive | GDH-TPI dose inactive
COc1ccc(OC)c(N(CC(=O)NCCSCc2ccco2)S(=O)(=O)c2ccc(OC)c(OC)c2)c1	none
CCCOc1ccc(CNC(=O)c2ccc3nc(N4CCOCC4)sc3c2)cc1	none
COc1ccc(-c2nc3ccc(C)cn3c2Cc2cccc(F)c2)cc1OC	Mtb FBA inh 59 (no result: Mtb UGM inh, Mtb bLac sens, GDH-TPI counter-1, Rv3671c inh) | Mtb FBA inh conf 66 | GDH-TPI counter-2 65
CCOC(=O)C1CCN(C(=O)Cn2cnc3sc(C)c(S(=O)(=O)N4CCC(C)CC4)c3c2=O)CC1	Mtb FBA inh 77.8 | Mtb FBA inh conf 185.7 | GDH-TPI counter-2 142.8
O=C(Nc1ccccc1-c1nnc(SCc2ccc(Cl)cc2)o1)c1ccccc1	none
CCCOc1ccc(S(=O)(=O)N2CCOCC2)cc1[N+](=O)[O-]	Mtb FBA inh 34 | Mtb FBA inh conf 72 | GDH-TPI counter-2 63
COc1cc(NC(=O)Nc2nnc([C@H]3C[C@H](O)[C@@H](CO)O3)s2)cc(OC)c1OC	none (no result: Mtb UGM inh, Mtb bLac sens, Rv3671c inh)
CCOC(=O)c1ccc(NS(=O)(=O)c2ccc3oc(=O)[nH]c3c2)cc1	none
CC(=O)Nc1ccc(-c2cc(C(=O)O)c3ccc(C)cc3n2)cc1	Mtb FBA inh 47.1 | Mtb FBA inh conf inactive | GDH-TPI counter-2 inactive
COc1cc(C2Nc3ccccc3C(=O)N2c2ccc(Cl)cc2)c(Cl)cc1OCC(=O)O (stereo not drawn)	Mtb FBA inh 70 | Mtb FBA inh conf 115 | GDH-TPI counter-2 83
O=C(COC(=O)c1ccccc1NCCO)NCc1cccs1	Mtb FBA inh 66 | Mtb FBA inh conf inactive | GDH-TPI counter-2 24
CC1(C)CC(=O)C2=C(C1)OC1=C(C(=O)CC(C)(C)C1)C2c1ccccc1Cl	none (no result: Mtb UGM inh, Mtb bLac sens, Rv3671c inh)
O=C(Nc1ncc2c(n1)-c1ccccc1CC2)C1CC1	none
CCOc1c2ccc(C(=O)NCCCCc3ccccc3)cc2nn1C	Mtb FBA inh 60 | Mtb FBA inh conf inactive | GDH-TPI counter-2 inactive
Cc1cccc(NC(=O)Cn2c(/C=C/c3ccccc3)nc3ccccc32)c1	Mtb FBA inh 32 | Mtb FBA inh conf 42 | GDH-TPI counter-2 34
COCCNC(=O)c1cc2c(=O)[nH]c3ccccc3c2s1	Mtb FBA inh 77.9 | Mtb FBA inh conf 102.2 | GDH-TPI counter-2 84.0
O=c1c(Cl)c(O)c2cccc3c4ccccc4n1c23	Mtb FBA inh 85 | Mtb FBA inh conf 86 | GDH-TPI counter-2 64
CCn1c(C)cc(/C=C2\NC(=O)N(CC(=O)Nc3ccc(F)cc3)C2=O)c1C	none
Cc1ccc(S(=O)(=O)CCC(=O)Nc2ccc(S(=O)(=O)N(C)C)cc2)cc1	none (no result: FadD28 FP inh, GDH-TPI counter-1, Mtb FBA inh)
CN1CCN(c2c(F)cc3c(=O)c(C(=O)O)cn4c3c2SCC4)CC1	Mtb FBA inh 28 | Mtb FBA inh conf active | GDH-TPI counter-2 active
CN(C)CCCNc1cc(-c2ccccc2)nc2cc(-c3cccc(F)c3)nn12	Mtb FBA inh 78 | Mtb FBA inh conf 78 | GDH-TPI counter-2 61
O=C1Nc2cnc(Cl)nc2Nc2ccccc21	none (no result: Mtb UGM inh, Mtb bLac sens, GDH-TPI counter-1, Rv3671c inh)
O=C1c2ccccc2CN1C(CO)Cc1ccccc1 (stereo not drawn)	none (no result: FadD28 FP inh)
COc1ccc(/C=N/NC(=O)c2nc(Cl)c(Cl)c(N)c2Cl)cc1COc1ccc(F)cc1F	Mtb FBA inh 29 | Mtb FBA inh conf inactive | GDH-TPI counter-2 inactive
COc1ccc(C(=O)NC2CCCN(Cc3ccc(Cl)cc3)C2)c(OC)c1 (stereo not drawn)	none
CCCn1nc2cc(C(=O)NCCc3cccs3)ccc2c1OCC	Mtb FBA inh 55 | Mtb FBA inh conf inactive | GDH-TPI counter-2 inactive
NC(=O)COc1ccc2oc(-c3ccccc3)cc(=O)c2c1	Mtb FBA inh 77.1 (no result: Mtb UGM inh, Mtb bLac sens, Rv3671c inh) | Mtb FBA inh conf inactive | GDH-TPI counter-2 inactive
COc1cccc(C2=CC(=O)CC(C)(C)C2)c1	none
Cc1c(NC(=O)C(=O)/C=C(/O)c2ccccc2)c(=O)n(-c2ccccc2)n1C	none
O=C(CN1C(=O)S/C(=C/C=C/c2ccccc2)C1=O)Nc1ccc(C(=O)O)cc1	none
[O-]/[N+](=N\Nc1ccc(Cl)cc1)c1ccccc1	none (no result: Mtb UGM inh, Mtb bLac sens, Rv3671c inh)
